For seven molecules, growth results are on record in PubChem BioAssay (NCI).

Several values for one entry are separate records, joined by “and”; a condition that tells them apart may be missing. Identical values can stand only once. Compounds without any hit were thinned out: in the full panel of roughly 83,000, 20% have a hit.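 Values shown are percent growth following 48 h exposure of cells in 96-well plates to a single concentration of compound; below 10 was considered active.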 Unmarked numbers belong to inactive results. Activity calls are given as the source filed them.

What all share (assay): NCI-60 one-dose screen, 48 h (100 = growth as untreated, 0 = no growth, -100 = all killed)
Experiment [1] has as its system HCT-15 colon.
Experiment [2] relates to HT29 colon.
Experiment [3] has as its system SNB-75 CNS.
In experiment [4] the test system is SNB-19 CNS. The conditions noted are these: 10 µM unless noted.
Experiment [5] concerns U251 CNS. To be noted: 10 µM unless noted.
Experiment [6] concerns PC-3 prostate.
Experiment [7] concerns UACC-62 melanoma.
The test system of experiment [8] is LOX IMVI melanoma.
Experiment [9] relates to SK-MEL-2 melanoma.
For experiment [10], the system named is EKVX NSCLC. To be noted: 10 µM unless noted.
Experiment [11] deals with SN12C renal.
Experiment [12] relates to UO-31 renal.
Experiment [13] has as its system TK-10 renal.
For experiment [14], the system named is ACHN renal.
Experiment [15] has as its system CAKI-1 renal.
The subject of experiment [16] is CCRF-CEM leukemia. The conditions noted are these: 10 µM unless noted.
Experiment [17] deals with SK-MEL-5 melanoma.
In experiment [18] the test system is SK-MEL-28 melanoma.
Experiment [19] concerns MOLT-4 leukemia. The conditions noted are these: 10 µM unless noted.
Experiment [20] concerns A498 renal.

Take `CCC(CCCN(CC)CCc1ccccc1)OC(=O)c1cc(OC)c(OC)c(OC)c1` (stereo not given): the growth in [1] (10 µM unless noted) was 89.8%; in [2] (10 µM unless noted) it was 57.3%; in experiment [3] (10 µM unless noted) it was 65.3%; in [4], 92.3%; in [5], 90.8%; in experiment [6] (10 µM unless noted) it was 82.4%. Further, the growth in experiment [7] (10 µM unless noted) is 90.7%; in [8] (10 µM unless noted), 80.9%; in experiment [9] (10 µM unless noted), 95.6%; in [10], 83.8%; in experiment [11] (10 µM unless noted), 90.2%; in experiment [12] (10 µM unless noted), 69.8%. Besides, the growth in [13] (10 µM unless noted) is 72.6%; in [14] (10 µM unless noted), 82.8%; in experiment [15] (10 µM unless noted), 89.7%; in [16], 98.6%.

As to `CN(C)C(=O)c1ccc(SC(=S)NCc2ccccc2)cc1`, the growth was 92.2% in [1] (10 µM); -35.1% (active) in [1] (100 µM); 110% in experiment [3] (10 µM); 1.41% (active) in experiment [3] (100 µM); 16.7% [100 µM] in experiment [5]; 97.1% in experiment [6] (10 µM). Further, the growth in experiment [6] (100 µM) was 17.6%; in experiment [17] (10 µM), 102%; in experiment [17] (100 µM) it was -53.1% (active); in [7] (10 µM), 103%; in experiment [7] (100 µM), 1.05% (active); in experiment [9] (10 µM), 114%. In addition, the growth in experiment [9] (100 µM) is 4.25% (active); in [10], 69.5% [100 µM]; in experiment [11] (10 µM) it was 103%; in [11] (100 µM), -15.4% (active); in experiment [12] (10 µM), 93.2%; in experiment [12] (100 µM), -67.4% (active). Moreover, the growth in [13] (10 µM unless noted) is -4.78% [100 µM] (active); in experiment [14] (10 µM) it was 103%; in experiment [14] (100 µM), -56.9% (active); in experiment [15] (10 µM) it was 102%; in [15] (100 µM), 11.2%; in experiment [16], 0.435% [100 µM] (active).

Take `Cc1ccnc2c1ccc1c(C)ccnc12`: the growth in [1] (10 µM unless noted) was 20.9%; in experiment [2] (10 µM unless noted), 17.7%; in experiment [3] (10 µM unless noted) it was 52.4%; in experiment [4], 21.9%; in experiment [5] it was 7.48% (active); in [6] (10 µM unless noted), 22%. The growth is 18.3% in [17] (10 µM unless noted); 2.66% (active) in [7] (10 µM unless noted); 20.7% in experiment [18] (10 µM unless noted); 27.3% in [9] (10 µM unless noted); 22.2% in experiment [10]; -4.12% (active) in experiment [12] (10 µM unless noted). The growth in [13] (10 µM unless noted) is 25.7%; in [14] (10 µM unless noted) it was 11.3%; in experiment [15] (10 µM unless noted), 16%; in experiment [16] it was 13.6%; in experiment [19] it was 3.4% (active).

Take `CCCCCCCCCCCCCCCCN(CC)CC`: the growth in experiment [1] (10 µM unless noted) was -90.2% (active); in experiment [2] (10 µM unless noted), -56.8% (active); in [3] (10 µM unless noted) it was -22.6% (active); in [4], -87.9% (active); in [5] it was -66.8% (active); in experiment [6] (10 µM unless noted), 0.915% (active). In addition, the growth in [17] (10 µM unless noted) is -97.7% (active); in [7] (10 µM unless noted) it was -86.6% (active); in experiment [8] (10 µM unless noted), -100% (active); in experiment [18] (10 µM unless noted) it was -91% (active); in experiment [9] (10 µM unless noted), -79.9% (active); in experiment [10], -88.5% (active). The growth in [12] (10 µM unless noted) was -69.3% (active); in experiment [13] (10 µM unless noted), -89.4% (active); in experiment [14] (10 µM unless noted), -57.4% (active); in experiment [15] (10 µM unless noted), -81.9% (active); in experiment [20] (10 µM unless noted), 107%; in experiment [16], -13.4% (active).

On to `NC(=S)N/N=C/c1ccc(Cl)s1`, for which the growth in experiment [1] (10 µM unless noted) is 101%; in [2] (10 µM unless noted) it was 108%; in experiment [3] (10 µM unless noted), 108%; in experiment [4], 101%; in experiment [5], 101%; in [6] (10 µM unless noted), 101%. The growth in [17] (10 µM unless noted) was 97.2%; in [7] (10 µM unless noted) it was 101%; in experiment [8] (10 µM unless noted) it was 101%; in [9] (10 µM unless noted), 105%; in experiment [10], 76.6%; in experiment [12] (10 µM unless noted), 100%. Besides, the growth in [13] (10 µM unless noted) is 105%; in experiment [14] (10 µM unless noted) it was 109%; in experiment [15] (10 µM unless noted), 98.1%; in experiment [20] (10 µM unless noted), 97.1%; in [16], 94.6%; in experiment [19], 99.2%.

Consider `O=C(Nc1c(Cl)cccc1Cl)Oc1cccc2cccnc12`, for which the growth is 27.9% in experiment [1] (10 µM); 18.3% in experiment [1] (100 µM); 79.4% in experiment [2] (10 µM); 55.3% in [2] (100 µM); 73.1% in experiment [3] (10 µM); 20.8% in [3] (100 µM). For the same molecule, the growth in [5] was 19.5% [100 µM]; in experiment [17] (10 µM), 55.9%; in experiment [17] (100 µM), 14.4%; in [7] (10 µM) it was 20.2%; in experiment [7] (100 µM), -74.8% (active); in [8] (10 µM) it was 33.1%. Moreover, the growth in [8] (100 µM) was 7.87% (active); in experiment [18] (10 µM), 73.9%; in [18] (100 µM), 38.5%; in [9] (10 µM) it was 79.8%; in experiment [9] (100 µM) it was 25.9%; in experiment [10], -9.97% [100 µM] (active). Further, the growth in experiment [12] (10 µM) is 17%; in experiment [12] (100 µM), 6.51% (active); in experiment [13] (10 µM), 58.8%; in experiment [13] (100 µM), 22.4%; in experiment [14] (10 µM), 38.8%; in experiment [14] (100 µM), 12.1%. Besides, the growth in experiment [15] (10 µM) was -9.81% (active); in experiment [15] (100 µM) it was 16.8%; in experiment [20] (10 µM) it was 98.2%; in experiment [20] (100 µM) it was 94.5%; in [16], 8.09% [100 µM] (active).

For `COc1ccccc1OC(=O)Oc1ccccc1OC`, the growth in experiment [1] (10 µM unless noted) is 110% and 95.2%; in experiment [2] (10 µM unless noted), 102% and 95.7%; in experiment [3] (10 µM unless noted) it was 97.8% and 90.8%; in [4] it was 104%; in experiment [5], 111% and 106%; in experiment [6] (10 µM unless noted), 102% and 81.8%. In addition, the growth in [17] (10 µM unless noted) was 100%; in [7] (10 µM unless noted), 100% and 96.4%; in experiment [8] (10 µM unless noted) it was 107% and 95%; in experiment [18] (10 µM unless noted), 110% and 106%; in [9] (10 µM unless noted), 115% and 91.6%; in experiment [10], 118% and 97%. The growth in experiment [11] (10 µM unless noted) was 105% and 95.8%; in experiment [12] (10 µM unless noted), 78.2% and 93.9%; in experiment [13] (10 µM unless noted), 104% and 98%; in [14] (10 µM unless noted) it was 108% and 104%; in experiment [15] (10 µM unless noted), 97.9%; in [16] it was 101% and 83.6%.
